Screening results deposited in PubChem by National Center for Advancing Translational Sciences (NCATS).
HCMV antiviral = blocks human cytomegalovirus replication | HFF cells, HCMV-luciferase reporter, 72 h; hits give low values | activity change, negative = inhibition, % at 57.5 µM | hit rate 4.5% among 410,000 | AID 1259415; in the data active = activity change below about -60%; inconclusive = no clear call, values can overlap the other calls; inactive = above about -39%
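Steps: HFFs plated, 16 h 37C; compounds added; HCMV-luciferase added to MOI 1 PFU/cell; 72 h 37C; OneGlo reagent, 5 min room temperature; luminescence read, normalized to controls.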
Pf growth 48h = P. falciparum growth inhibition at 48 hours (one generation) | hit rate 5.9% among 310,000 | P. falciparum luciferase growth in erythrocytes, 48 h | Potency, µM (doses to about 28.7 µM), for inactives: at the highest dose activity change, negative = inhibition, usual class: inhibitors | AID 504832; also: potency is read from the fitted curve at half-maximal effect
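Luciferase-expressing parasites in RBCs, 2% Hct / 0.1% parasitemia final; RPMI 1640 + 0.5% Albumax; 37 C, 5% CO2, one generation; luminescence read-out, lower signal = inhibition.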
Pf growth 96h = inhibits malaria parasite growth, 96 h; P. falciparum luciferase reporter growth, 96 h; Potency, µM (highest dose often 28.7 µM), inactives show at the top dose activity change, negative = inhibition, usual class: inhibitors; hit rate 6.9% among 320,000; also: potency is read from the fitted curve at half-maximal effect
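Plates of compound plus infected erythrocytes (2% hematocrit, 0.05% parasitemia final) incubate 96 hours, 37 C, 5% CO2. Detection reagent added; reduced luminescence from the parasites' luciferase reporter flags inhibition.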
MARV entry inh = inhibitors of Marburg virus binding or cell entry. Marburg virus pseudotyped entry inhibition, cell reporter. Potency, µM (doses to about 37.8 µM), inactives show at the top dose activity change, negative = inhibition, hits mostly inhibitors. hit rate 1.8% among 300,000; calls by dose curve; tested in HEK293 cells; also: potency is read from the fitted curve at half-maximal effect
Lassa entry inh = inhibitors of Lassa virus binding or cell entry; Lassa virus pseudotype entry inhibition, cell reporter; Potency, µM (highest dose often 37.9 µM), for inactives: top-dose activity change, negative = inhibition, usual class: inhibitors; hit rate 1.2% among 300,000; AID 540256; calls by dose curve; tested in HEK293 cells; also: potency is read from the fitted curve at half-maximal effect; nearly all actives have a fitted effect of over 50% in size
HCV inhibitor = inhibitors of hepatitis C virus infection; hit rate 3.4% among 340,000; Huh7.5.1 HCVcc-Cre infection, luciferase reporter, 44 h; AID 651820; Potency, µM (highest dose often 41.8 µM), without a hit: at the highest dose activity change, negative = inhibition, actives largely listed as inhibitors; also: potency is read from the fitted curve at half-maximal effect
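Reporter virus HCVcc-Cre (~0.5 moi) infects cells exposed to compound; seeding density 1,000 cells/well with 4 h settling beforehand. Luminescence, 15 sec read, taken 44 h post-infection following a 15 min RT substrate incubation.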
The depositor's hits bear a star; [ ] = remark or other dose. The list is not random: actives were taken first. Their share in the collection is about 14%. Unless noted, calls follow the shape of the dose curve; as a rule, active = well fitted inhibition curve with a large enough effect; inconclusive = small, poorly fitted or top-dose-only effect, or another doubt; inactive = no such curve, though single readings can be large or run the other way. % is scaled to controls: 0 for no effect and ±100 for the full control effect.

Screening CCOCCCn1c(=NC(C)=O)c(C#N)cc2c(=O)n3cccc(C)c3nc21 returned HCMV antiviral -26, Pf growth 48h 67%, Pf growth 96h inconclusive, MARV entry inh 2%[14.2 µM], Lassa entry inh -2% and HCV inhibitor inconclusive.
Screening CNc1nc2c(c(=O)n(C)c(=O)n2C)n1CCCc1ccccc1 returned HCMV antiviral inconclusive, Pf growth 48h 25%, Pf growth 96h inconclusive, MARV entry inh inconclusive, Lassa entry inh inconclusive and HCV inhibitor 11µM*.
For Cc1ccc(CNC(=O)c2cn(C)c3ccc(S(=O)(=O)N4CCC(C)CC4)cc3c2=O)cc1 the results were HCMV antiviral 8, MARV entry inh 3%[46.1 µM] and Lassa entry inh 16%[46.1 µM].
`COc1cc(NC(=O)CSc2nc3[nH]ncc3c(=O)n2-c2ccc(Cl)cc2)cc(OC)c1` gave HCMV antiviral inconclusive, Pf growth 48h inconclusive, Pf growth 96h -18% and HCV inhibitor inconclusive.
Cc1ccc(NC(=S)NC(=O)/C=C/c2ccco2)c(O)c1 was read as HCMV antiviral -64*, Pf growth 48h 247%, Pf growth 96h 45%[1.15 µM], MARV entry inh -18%[46.1 µM], Lassa entry inh -23%[46.1 µM] and HCV inhibitor inconclusive.
CCC(=O)N1CCN(c2ccc(NC(=O)c3cccs3)cc2)CC1 was read as HCMV antiviral -7, Pf growth 48h -5%, Pf growth 96h 13µM*, MARV entry inh -9%, Lassa entry inh 14% and HCV inhibitor 7%.
`CNC(=S)N1CCN(c2nc(-c3ccc(Cl)cc3)cs2)CC1` gave HCMV antiviral inconclusive, Pf growth 48h inconclusive, Pf growth 96h 7.4µM*, MARV entry inh inconclusive, Lassa entry inh inconclusive and HCV inhibitor inconclusive.
Fc1ccc(/C=N/n2c(C3CCCCC3)n[nH]c2=S)cc1 was read as HCMV antiviral 24, Pf growth 48h 5%, Pf growth 96h -6% and HCV inhibitor 4%.
For O=S(=O)(c1ccccc1)N1CCN(c2nc(-c3cccs3)nc3ccccc23)CC1 the results were Pf growth 48h -15%, Pf growth 96h inconclusive, MARV entry inh -1%, Lassa entry inh -3% and HCV inhibitor 4%.
Screening Cc1cc(C)n(Cc2ccc(C(=O)N/N=C/c3ccc(-c4ccc([N+](=O)[O-])cc4)o3)o2)n1 returned HCMV antiviral -64*, Pf growth 48h -10%, Pf growth 96h 5.2µM*, MARV entry inh inconclusive, Lassa entry inh -12% and HCV inhibitor inconclusive.
`CCCC1CCC(C(=O)Nn2cnc3ccccc3c2=O)CC1` (stereo not drawn) gave HCMV antiviral 4, Pf growth 48h -18%, Pf growth 96h 2.1µM*, MARV entry inh 0%, Lassa entry inh 4% and HCV inhibitor 12%.
O=C(c1ccc2c(c1)C(=O)N(CCCO)C2=O)c1ccc2c(c1)C(=O)N(CCCO)C2=O was read as HCMV antiviral 1, Pf growth 48h -13%, MARV entry inh 10%, Lassa entry inh -1% and HCV inhibitor 5%.
For OCC1(Cc2ccc(Cl)cc2)CCN(Cc2ccc(F)c(F)c2)CC1 the results were HCMV antiviral 14, Pf growth 48h inconclusive, Pf growth 96h inconclusive and HCV inhibitor inconclusive.
CC(C)Nc1cc(N2CCN(C3CCCCC3)CC2)c2noc3c2c1C(=O)c1ccccc1-3 was read as HCMV antiviral 53, MARV entry inh 0%[46.1 µM] and Lassa entry inh -2%[46.1 µM].
Screening C/C(=N\NC(=O)c1ccc(NS(=O)(=O)c2cccs2)cc1)c1cccs1 returned HCMV antiviral -83*, Pf growth 48h -7%, Pf growth 96h 12%, MARV entry inh 3%[46.1 µM], Lassa entry inh 18% and HCV inhibitor -21%.
Screening Cc1ccc(NC(=O)CSc2nc3ccccc3c3nc4ccccc4n23)cc1 returned HCMV antiviral -87*, Pf growth 48h 0%, Pf growth 96h -20%, MARV entry inh 6.5µM*, Lassa entry inh inconclusive and HCV inhibitor inconclusive.
Screening COc1ccc(CC2(CO)CCN(S(=O)(=O)c3sccc3C)CC2)cc1 returned HCMV antiviral 4, Pf growth 48h inconclusive, Pf growth 96h 12µM*, MARV entry inh inconclusive, Lassa entry inh -26% and HCV inhibitor -18%.
Screening C/C(=C1/SC(N2CCCC2)=NC1=O)c1ccc(Br)cc1 returned HCMV antiviral -5, Pf growth 48h inconclusive, Pf growth 96h 0%, MARV entry inh 4.5µM*, Lassa entry inh 4.5µM* and HCV inhibitor inconclusive.
